This is an account of results in ChEMBL document CHEMBL3433997, “St. Jude Leishmania screening dataset” (2016).

The term inhibition denotes the drop in the measured response relative to a control, in per cent.

Each structure is given as a SMILES string.

Sequence of Solute carrier family 2, facilitated glucose transporter member 1 (Homo sapiens) (P11166 whole entry): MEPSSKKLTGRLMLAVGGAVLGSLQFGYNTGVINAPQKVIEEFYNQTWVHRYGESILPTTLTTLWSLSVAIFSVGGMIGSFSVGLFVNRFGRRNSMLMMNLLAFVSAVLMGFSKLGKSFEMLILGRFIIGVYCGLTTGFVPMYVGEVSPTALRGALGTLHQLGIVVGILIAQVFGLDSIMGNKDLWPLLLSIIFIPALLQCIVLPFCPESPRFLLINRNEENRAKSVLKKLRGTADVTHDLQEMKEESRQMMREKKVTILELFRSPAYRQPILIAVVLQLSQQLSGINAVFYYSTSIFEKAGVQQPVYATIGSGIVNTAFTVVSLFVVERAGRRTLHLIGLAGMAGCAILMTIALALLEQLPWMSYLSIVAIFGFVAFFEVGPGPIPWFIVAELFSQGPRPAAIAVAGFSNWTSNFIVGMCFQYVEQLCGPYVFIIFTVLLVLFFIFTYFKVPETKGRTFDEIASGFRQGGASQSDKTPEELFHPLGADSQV

The experiment concerns the target Solute carrier family 2, facilitated glucose transporter member 1 (Homo sapiens) (UniProt P11166). In words: ST_JUDE_LEISH: Cytotoxicity at 2uM final concentration against transgenic Leishmania Mexicana promastigotes LmGLUT1 that are glucose transport deficient and complemented with the human glucose transporter GLUT1. Activity is measured by DNA content using SYBR green in vitro. The class given is functional.
Turning to `CCCCNCc1ccc(-c2nc(CN(CCCn3ccnc3)C(=O)NC3CC3c3ccccc3)cs2)cc1` (stereo not given), the inhibition came to 3.77%.

In the case of `Cc1cccc2nc(-c3ccc(-c4ccc(NC(=O)Nc5ccc(Cl)c(Cl)c5)cc4)s3)[nH]c12`, the inhibition is 1.5%.

In the case of `O=C(NCc1ccccc1[S+]([O-])c1ccccc1CO)C(F)(F)F` (stereo not given), the inhibition is -1.33%.

With `Cc1cc(N[C@@H](Cc2ccccc2)C(=O)NCCCOC(C)C)nc(NCC2CCCCC2)n1`, the inhibition was determined as 11.7%.

`COc1ccc(CN2C(=S)N(Cc3ccccc3)C(=O)C2CC(=O)Nc2ccccc2)cc1OC` (stereo not given): the inhibition stood at 0.79%.

For the compound `C=CCOC(=O)N1CCC(CNCc2cccc(-c3ccc(-c4nc5cc(C(F)(F)F)ccc5[nH]4)cc3)c2)C1` (stereo not given), the inhibition was determined as 2.19%.

With `CN(C)CCN1CCN(Cc2cccc(-c3csc(-c4nc5ccccc5[nH]4)c3)c2)CC1`, the inhibition was determined as 0.51%.

Turning to `Cc1cccc2nc(-c3ccc(-c4cccc(CNCc5cccc(N)c5)c4)s3)[nH]c12`, the inhibition is 2.48%.

On to `Cc1cc(C(=O)N[C@H]2CCN(Cc3ccc(OCCCN(C)C)cc3)C2)ccc1Br`, for which the inhibition was determined as 0.17%.

As to `CC(C)CCCC(C)NC[C@@H](O)[C@H](Cc1ccccc1)NC(=O)c1cc(N2CCCC2=O)cc(N(c2ccccc2)S(C)(=O)=O)c1` (stereo not given in full), the inhibition was determined as 1.85%.

Regarding `COc1ccc2nc3cc(Cl)ccc3c(NCCN3CCN(C)CC3)c2c1`, the inhibition was determined as 4.56%.

Consider `O=C(NC1CC1)c1cnc(N2CCC(COc3cccc(F)c3)CC2)c(Cl)c1`, for which the inhibition turned out to be 1.83%.

Regarding `O=C(NCCN1CCOCC1)c1ccc(O)c(-c2cccc(C(F)(F)F)c2)c1`, the inhibition is 0.48%.

Turning to `CN(c1ccccc1)c1ccnc(NC(=N)Nc2ccc(Cl)cc2)n1`, the inhibition is 5.16%.

`CCCCCCN1CCCN(Cc2ccc(C(=O)Nc3ccc(CCC)cc3)cc2)CC1`: the inhibition came out at 9.31%.

Consider `Cc1cc(O)c(-c2ccc(Oc3ccc(F)cc3)cc2)c(C)n1`, for which the inhibition came to 0.78%.

Regarding `CC(C)CNCc1cccc(-c2cccc(CN(CCCN3CCN(C)CC3)C(=O)/C=C/c3ccccc3)c2)c1`, the inhibition was -1.06%.

With `COc1nc2c(CCN3CCC(NCc4ccc5c(c4)NCCO5)CC3)c(Cl)cnc2cc1F`, the inhibition was 14.1%.

On to `CS(=O)(=O)NCCCNCc1ccc(-c2ccc(-c3nc4cc(F)ccc4[nH]3)s2)cc1`, for which the inhibition was -2.43%.

Turning to `Cc1ccc2[nH]c(-c3ccc(C=CC(=O)NCc4ccc(Cl)c(Cl)c4)cc3)nc2c1`, the inhibition stood at 10.3%.

On to `CC(=O)N(C)c1cccc(C(=O)Nc2cccc(-c3cccc(-c4nc5cc(C(F)(F)F)ccc5[nH]4)c3)c2)c1`, for which the inhibition was 12.3%.

Regarding `Cc1noc(C)c1-c1ccc(C(=C2CCCCCCC2)c2ccc(O)cc2)cc1`, the inhibition was -4.06%.

On to `O=C(Nc1cc(Oc2ccc(O)cc2)cc([N+](=O)[O-])c1)c1cc(-c2ccc(F)cc2)no1`, for which the inhibition is 2.24%.

Regarding `CN(C)CCN(C)Cc1nc(-c2ccc3c(Nc4ccc(Oc5ccccc5)cc4)ccnc3c2)cs1`, the inhibition stood at 2.99%.

Turning to `CC(C)c1ccc(OCC(O)CN(C)C(C)C(O)c2ccccc2)c(Br)c1` (stereo not given), the inhibition was determined as 5.55%.

In the case of `Cc1ccc2nc(C)n(C3CCN(C(=O)Cc4ccccc4C)CC3)c2c1`, the inhibition was 5.4%.

Take `C=Cc1ccccc1C1(O)CCN(CCCCNC(=O)c2ccc(-c3ccc(C#N)cc3)cc2)CC1`: the inhibition worked out at 1.27%.

Turning to `CCCC1(NC[C@@H](O)[C@H](Cc2ccccc2)NC(=O)c2cc(NCC)cc(N3CCCCS3(=O)=O)c2)CCCCC1`, the inhibition was -0.81%.

Take `COc1ccc2ncc(C#N)c(CCN3C4CCC3CC(NCc3ccc5c(n3)NC(=O)CS5)C4)c2c1` (stereo not given): the inhibition amounted to 4.35%.

For `NC1CCCN(Cc2ccc(-c3ccc(-c4nc5cc(F)ccc5[nH]4)s3)cc2)C1` (stereo not given), the inhibition amounted to 2.77%.

For `CS(=O)(=O)Nc1cccc(-c2cnc3[nH]cc(-c4ccc(C(=O)O)cc4)c3c2)c1`, the inhibition came to 0.37%.

On to `CN(Cc1ccc(-c2ccc(C(F)(F)F)cc2)cc1)C(=O)Cn1c(CCc2cccc(F)c2F)cc(=O)c2ccc(OCC3CCCN3C)cc21` (stereo not given), for which the inhibition worked out at 3.87%.

In the case of `COc1cccc(CN2CCC(N3CCc4cc(NC(=O)c5cc(C)on5)ccc43)C2)c1OC` (stereo not given), the inhibition came out at 1.63%.

As to `C=CCOC(=O)N1CCC(CNCc2cccc(-c3ccc(-c4nc5cccc(C)c5[nH]4)cc3)c2)C1` (stereo not given), the inhibition was found to be 6.3%.

With `CNC(=O)C(C)N(c1ccc(Cl)cc1)c1nc(C(C)(C)C)cs1` (stereo not given), the inhibition is -1.9%.

For the compound `Cc1cc(-c2cnc(N)c(-c3ccc(N4CCN(C)CC4)nc3)c2)cc(C)c1O`, the inhibition stood at 1.2%.

`CC1CNC(c2ccc(NC(=O)c3ccc(C(=O)Nc4ccc(C5=NC(C)CN5)cc4)cc3)cc2)=N1` (stereo not given): the inhibition was 8.16%.

In the case of `CCn1c(Cc2ccccc2)nnc1Sc1ccc([N+](=O)[O-])c(C#N)c1`, the inhibition was determined as 5.75%.

In the case of `Cc1cc(NCCc2cccc(F)c2)nc(NC(=N)Nc2cccc(C(F)(F)F)c2)n1`, the inhibition came out at 3.82%.

In the case of `CC(O)C1CCCCN1C(=O)c1ccc(-c2cccc(-c3nc4cc(F)ccc4[nH]3)c2)cc1` (stereo not given), the inhibition was 3.01%.
